“And” between values parts separate entries of the source, which are not always exact repeats. Identical values can stand only once. Counter-ions that a name gives are not always drawn. Values without a mark were called inactive.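 The calls were made as follows: active = log2 fold change beyond 2 SD from the library mean after excluding viability outliers; inactive = within 2 SD.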
Each compound was assayed against PARP1 L713F-nLuc biosensor (HCT116) (UniProt P09874) (assay: PARP1 L713F-nLuc/akaLuc ratio relative to DMSO control (biosensor stabilization) (fold change); higher = more PARP1 biosensor stabilization (target engagement / stabilizer), active = hit call of the paper). Conditions: stock concentration (mM; final µM = stock mM x 1): 10; 24 h.
PARP1 L713F-nLuc biosensor (HCT116), sequence (P09874 whole entry L713F, looked up): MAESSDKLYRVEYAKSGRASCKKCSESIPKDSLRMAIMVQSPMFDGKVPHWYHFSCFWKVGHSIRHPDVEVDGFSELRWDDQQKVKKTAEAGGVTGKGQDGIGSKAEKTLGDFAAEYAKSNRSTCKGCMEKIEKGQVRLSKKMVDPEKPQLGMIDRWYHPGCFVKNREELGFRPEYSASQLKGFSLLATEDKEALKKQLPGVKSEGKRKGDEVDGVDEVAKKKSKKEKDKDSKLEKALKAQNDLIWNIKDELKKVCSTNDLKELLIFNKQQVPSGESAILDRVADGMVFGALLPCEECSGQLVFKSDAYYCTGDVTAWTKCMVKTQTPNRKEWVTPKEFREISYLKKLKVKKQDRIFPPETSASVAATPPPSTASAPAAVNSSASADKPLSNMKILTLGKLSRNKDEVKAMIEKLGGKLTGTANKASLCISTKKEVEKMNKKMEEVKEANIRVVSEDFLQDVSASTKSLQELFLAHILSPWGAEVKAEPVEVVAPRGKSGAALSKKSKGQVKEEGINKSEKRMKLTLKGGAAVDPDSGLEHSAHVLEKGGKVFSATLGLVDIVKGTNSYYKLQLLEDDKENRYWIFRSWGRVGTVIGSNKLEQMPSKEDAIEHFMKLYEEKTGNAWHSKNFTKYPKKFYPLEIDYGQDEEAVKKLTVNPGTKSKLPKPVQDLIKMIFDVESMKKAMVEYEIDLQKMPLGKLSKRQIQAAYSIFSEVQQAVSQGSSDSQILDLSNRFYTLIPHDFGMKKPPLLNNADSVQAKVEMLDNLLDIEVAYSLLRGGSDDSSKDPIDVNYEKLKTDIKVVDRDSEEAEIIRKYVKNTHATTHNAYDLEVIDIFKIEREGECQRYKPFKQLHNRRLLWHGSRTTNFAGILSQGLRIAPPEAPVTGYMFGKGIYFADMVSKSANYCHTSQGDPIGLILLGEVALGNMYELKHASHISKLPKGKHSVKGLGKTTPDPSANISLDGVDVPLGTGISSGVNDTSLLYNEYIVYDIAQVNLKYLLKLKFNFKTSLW

SMILES | PARP1 L713F-nLuc/akaLuc ratio
Cn1cnc2c(F)c(Nc3ccc(Br)cc3Cl)c(C(=O)NOCCO)cc21 [Selumetinib (AZD6244)] | 0.465
CCN(CCO)CCCOc1ccc2c(Nc3cc(CC(=O)Nc4cccc(F)c4)[nH]n3)ncnc2c1 [Barasertib-HQPA] | 0.878
C=C(C)[C@@H]1CCC(C)=C[C@H]1C1=C(O)C(=O)C(CCCCC)=C(NCc2ccccc2)C1=O | 1.39
O=c1[nH]c(=S)[nH]c(-c2ccccc2)c1Cc1c(O)ccc2ccccc12 [Cambinol] | 0.684
Cc1cn(-c2cc(NC(=O)c3ccc(C)c(Nc4nccc(-c5cccnc5)n4)c3)cc(C(F)(F)F)c2)cn1 [Nilotinib (AMN-107)] | 0.959
COc1ccc(COc2cc3oc(=O)c4cc(C(C)O)ccc4c3cc2OC)cc1 (centres undefined) [Palomid 529 (P529)] | 0.578
CC(C)[C@@](C)(O)[C@@H]1CN(c2nc(-c3[nH]nc4ncccc34)c(F)cc2Cl)CCN1 | 0.823
CN1CCC(CNc2ccc3ncc(-c4cccc(OC(F)(F)F)c4)n3n2)CC1 | 1.51
CC(=O)Nc1ccccc1-c1cccc2c1[nH]c1ccccc12 | 0.622
O=c1[nH]c(=O)n([C@H]2C[C@H](O)[C@@H](CO)O2)cc1C(F)(F)F [Trifluridine] | 0.548
C[C@H](Nc1cc(-c2cnn(C)c2)cc(Nc2cnccn2)n1)c1ccc(F)cc1 [Ilginatinib (maleate)] | 0.614
CC1(C)C(=O)NC2=C1C(=O)C(=O)c1ccccc12 | 0.888
COc1nc(Nc2cc(S(C)(=O)=O)ccc2N[C@@H](c2cccc3c2OC(F)(F)O3)c2ncccc2Cl)nc(N2CCNCC2)n1 | 0.707
S=c1[nH]cnc2nc[nH]c12 [Mercaptopurine (6-MP)] | 2.51
CC(C)Nc1cc(-c2c[nH]c(C(=O)N[C@H](CO)c3cccc(Cl)c3)c2)c(Cl)cn1 | 0.364
N#Cc1ccc2[nH]c(O)c(-c3ccc(CN4CCOCC4)cn3)c2c1 | 0.881
CC(=O)O[C@H]1C(=O)[C@@]2(C)[C@H]([C@H](OC(=O)c3ccccc3)[C@]3(O)C[C@H](OC(=O)[C@H](O)[C@@H](NC(=O)c4ccccc4)c4ccccc4)C(C)=C1C3(C)C)[C@]1(OC(C)=O)CO[C@@H]1C[C@@H]2O [Paclitaxel] | 2.97 (active)
Cc1ccc(=O)n(-c2ccccc2)c1 [Pirfenidone] | 0.824
N#Cc1ccc(-c2cnc3[nH]cc(NC(=O)c4cccnc4)c3c2)cc1 | 0.668
COc1cc2ncnc(Nc3ccc(NC(=O)c4ccccc4)cc3)c2cc1OC [Aurora kinase inhibitor-2] | 1.35
CCC1=C[C@@H]2CN(C1)Cc1c([nH]c3ccccc13)[C@@](C(=O)OC)(c1cc3c(cc1OC)N(C)[C@H]1[C@@](O)(C(=O)OC)[C@H](OC(C)=O)[C@]4(CC)C=CCN5CC[C@]31[C@@H]54)C2 [Vinorelbine Tartrate] | 0.576
O=C(/C=C/c1ccc(O)c(O)c1)O[C@@H]1C[C@](O)(C(=O)O)C[C@@H](O)[C@H]1O [Chlorogenic acid] | 1.16
CC(C)N(CCCNC(=O)Nc1ccc(C(C)(C)C)cc1)C[C@H]1O[C@@H](n2cc(Br)c3c(N)ncnc32)[C@H](O)[C@@H]1O | 0.82 and 0.934
CCCCNC(=N)NC(=N)N [Buformin (hydrochloride)] | 0.782
Cc1cc(N2C[C@@H](C)N[C@@H](C)C2)ncc1-c1ccc(-c2nc3c(ccn3C)c(=O)[nH]2)cc1 | 1.15
CCn1c(-c2nonc2N)nc2c(C#CC(C)(C)O)ncc(OC[C@H]3CCCNC3)c21 | 1.03 and 0.895
COCCCc1sc(-c2ccccc2)nc1C(=O)Nc1ccccc1-c1nc2cc(CN3CCCC3)cnc2s1 [Sirtuin modulator 1] | 0.737
COc1ccc(C(=C2C(=O)Nc3ccccc32)c2ccc(OC)cc2)cc1 | 0.833
COc1ccc2c(c1)c(C(=O)Nc1cc(C(=O)OC(C)(C)C)ccc1F)cn2C(C)=O | 0.714
